# Measured values taken from paper PMC5540273 (PLoS ONE, 2017).
# Values joined by “and” are separate entries in the source; they are usually repeats but may differ in a detail not shown here. Identical values can stand only once. Like-named read-outs stand apart in the source and are kept apart here.
# Legend:
# SRPK3 = conditions: concentration: 1 μM, replicates: in singlicate, n = 1
# STK16 = conditions: concentration: 1 μM, replicates: in singlicate, n = 1
# STK33 = conditions: concentration: 1 μM, replicates: in singlicate, n = 1
# STK35 = conditions: concentration: 1 μM, replicates: in singlicate; n = 1
# STK36 = conditions: concentration: 1 μM, replicates: in singlicate; n = 1
# STK39 = conditions: concentration: 1 μM, replicates: in singlicate, n = 1
# SYK = conditions: concentration: 1 μM, replicates: in singlicate, n = 1
# SgK110 = conditions: concentration: 1 μM, replicates: in singlicate; n = 1
# TAK1 = tested on: T1, TAK1; conditions: concentration: 1 μM, replicates: in singlicate, n = 1
# T1 construct: gene MAP3K7
# TAOK1 = conditions: concentration: 1 μM, replicates: in singlicate, n = 1
# TAOK2 = conditions: concentration: 1 μM, replicates: in singlicate; n = 1
# TAOK3 = conditions: concentration: 1 μM, replicates: in singlicate, n = 1
# TBK1 = conditions: concentration: 1 μM, replicates: in singlicate, n = 1
# TEC = conditions: concentration: 1 μM, replicates: in singlicate; n = 1
# TESK1 = conditions: concentration: 1 μM, replicates: in singlicate, n = 1
# TGFBR1 = conditions: n = 1
# TGFBR2 = conditions: concentration: 1 μM, replicates: in singlicate; n = 1
# TIE1 = conditions: concentration: 1 μM, replicates: in singlicate, n = 1
# TIE2 = tested on: T2, TIE2; conditions: concentration: 1 μM, replicates: in singlicate; n = 1
# T2 construct: gene TEK
# TLK1 = conditions: concentration: 1 μM, replicates: in singlicate, n = 1
# [1] = concentration: 1 μM, replicates: in singlicate
# 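Also: KINOMEscan kinase panel screen.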
compound,measurement,setting,value
Cc1ccc(C(=O)NCC(N)=O)cc1-n1c(C)cc(OCc2ccc(F)cc2F)c(Br)c1=O,%Inh,SRPK3,21%
same,%Inh,STK16,10%
same,%Inh,STK33,10%
same,%Inh,STK35,10%
same,%Inh,STK36,15%
same,%Inh,STK39,0%
same,%Inh,SYK,20%
same,%Inh,SgK110,0%
same,%Inh,TAK1,0%
same,%Inh,TAOK1,0%
same,%Inh,TAOK2,7%
same,%Inh,TAOK3,0%
same,%Inh,TBK1,36%
same,%Inh,TEC,13%
same,%Inh,TESK1,31%
same,%Inh,TGFBR1; [1],36%
same,%Inh,TGFBR2,26%
same,%Inh,TIE1,0%
same,%Inh,TIE2,0%
same,%Inh,TLK1,0%
O=C(c1ccc(-c2cc(-c3c[nH]nc3-c3ccccn3)ccn2)cc1)N1CCOCC1 [GW812171],%Inh,SRPK3,4%
same,%Inh,STK16,0%
same,%Inh,STK33,0%
same,%Inh,STK35,0%
same,%Inh,STK36,2%
same,%Inh,STK39,18%
same,%Inh,SYK,0%
same,%Inh,SgK110,32%
same,%Inh,TAK1,10%
same,%Inh,TAOK1,0%
same,%Inh,TAOK2,33%
same,%Inh,TAOK3,2%
same,%Inh,TBK1,31%
same,%Inh,TEC,16%
same,%Inh,TESK1,11%
same,%Inh,TGFBR1; 1 µM,90.7%
same,%Inh,TGFBR2,11%
same,%Inh,TIE1,0%
same,%Inh,TIE2,1%
same,%Inh,TLK1,0%
CN(C(=O)c1ccc(-c2cc(-c3c[nH]nc3-c3ccccn3)ccn2)cc1)C1CCOCC1 [GW810083],%Inh,SRPK3,11%
same,%Inh,STK16,0%
same,%Inh,STK33,0%
same,%Inh,STK35,0%
same,%Inh,STK36,0%
same,%Inh,STK39,17%
same,%Inh,SYK,0%
same,%Inh,SgK110,0%
same,%Inh,TAK1,24%
same,%Inh,TAOK1,0%
same,%Inh,TAOK2,0%
same,%Inh,TAOK3,0%
same,%Inh,TBK1,0%
same,%Inh,TEC,0%
same,%Inh,TESK1,1%
same,%Inh,TGFBR1; 1 µM,77%
same,%Inh,TGFBR2,21%
same,%Inh,TIE1,0%
same,%Inh,TIE2,1%
same,%Inh,TLK1,0%
CC(=O)Nc1ccc(COc2ccc(Nc3ccnc4cc(-c5ccccn5)ccc34)cc2)cc1.Cl [GW440148],%Inh,SRPK3,0%
same,%Inh,STK16,23%
same,%Inh,STK33,0%
same,%Inh,STK35,0%
same,%Inh,STK36,0%
same,%Inh,STK39,13%
same,%Inh,SYK,0%
same,%Inh,SgK110,0%
same,%Inh,TAK1,0%
same,%Inh,TAOK1,0%
same,%Inh,TAOK2,0%
same,%Inh,TAOK3,0%
same,%Inh,TBK1,21%
same,%Inh,TEC,0%
same,%Inh,TESK1,9%
same,%Inh,TGFBR1; [1],8%
same,%Inh,TGFBR2,28%
same,%Inh,TIE1,26%
same,%Inh,TIE2,6%
same,%Inh,TLK1,38%
Cc1cccc(Cn2ccn3c(=O)cc(N4CCOCC4)nc23)c1 [GSK2297542],%Inh,SRPK3,0%
same,%Inh,STK16,61%
same,%Inh,STK33,0%
same,%Inh,STK35,0%
same,%Inh,STK36,0%
same,%Inh,STK39,0%
same,%Inh,SYK,22%
same,%Inh,SgK110,0%
same,%Inh,TAK1,13%
same,%Inh,TAOK1,0%
same,%Inh,TAOK2,5%
same,%Inh,TAOK3,0%
same,%Inh,TBK1,10%
same,%Inh,TEC,11%
same,%Inh,TESK1,39%
same,%Inh,TGFBR1; [1],3%
same,%Inh,TGFBR2,0%
same,%Inh,TIE1,0%
same,%Inh,TIE2,0%
same,%Inh,TLK1,16%
CNc1ncnc2[nH]ncc12 [SKF-18355],%Inh,SRPK3,10%
same,%Inh,STK16,0%
same,%Inh,STK33,0%
same,%Inh,STK35,0%
same,%Inh,STK36,0%
same,%Inh,STK39,9%
same,%Inh,SYK,22%
same,%Inh,SgK110,0%
same,%Inh,TAK1,0%
same,%Inh,TAOK1,0%
same,%Inh,TAOK2,24%
same,%Inh,TAOK3,0%
same,%Inh,TBK1,30%
same,%Inh,TEC,0%
same,%Inh,TESK1,10%
same,%Inh,TGFBR1; [1],47%
same,%Inh,TGFBR2,0%
same,%Inh,TIE1,0%
same,%Inh,TIE2,2%
same,%Inh,TLK1,0%
NCCNS(=O)(=O)c1ccc(-c2ccnc3[nH]ccc23)cc1 [GSK977617],%Inh,SRPK3; 1 µM,67% and 37%
same,%Inh,STK16; 1 µM,80% and 68%
same,%Inh,STK33; 1 µM,85% and 71%
same,%Inh,STK35,0%
same,%Inh,STK36,0%
same,%Inh,STK39; 1 µM,0% and 13%
same,%Inh,SYK; 1 µM,32% and 15%
same,%Inh,SgK110,0%
same,%Inh,TAK1; 1 µM,75% and 65%
same,%Inh,TAOK1; 1 µM,54% and 40%
same,%Inh,TAOK2,0%
same,%Inh,TAOK3; 1 µM,0% and 2%
same,%Inh,TBK1; 1 µM,27% and 24%
same,%Inh,TEC,0%
same,%Inh,TESK1; 1 µM,14% and 13%
same,%Inh,TGFBR1; [1],0%
same,%Inh,TGFBR2,0%
same,%Inh,TIE1; 1 µM,32% and 23%
same,%Inh,TIE2,0%
same,%Inh,TLK1; 1 µM,36% and 13%
COc1ccc(S(=O)(=O)NC2CCN(c3cc(C)nc(Nc4cccc(C#N)c4)n3)CC2)cc1.O=C(O)C(F)(F)F [GSK1653539],%Inh,SRPK3,0%
same,%Inh,STK16,3%
same,%Inh,STK33,0%
same,%Inh,STK35,0%
same,%Inh,STK36,0%
same,%Inh,STK39,17%
same,%Inh,SYK,0%
same,%Inh,SgK110,0%
same,%Inh,TAK1,0%
same,%Inh,TAOK1,0%
same,%Inh,TAOK2,0%
same,%Inh,TAOK3,0%
same,%Inh,TBK1,11%
same,%Inh,TEC,10%
same,%Inh,TESK1,5%
same,%Inh,TGFBR1; [1],0%
same,%Inh,TGFBR2,0%
same,%Inh,TIE1,0%
same,%Inh,TIE2,0%
same,%Inh,TLK1,8%
Cc1nnc(-c2ccc3occ(-c4ccc(C(C)O)cc4)c3c2)o1 (centres unmarked),%Inh,SRPK3,0%
same,%Inh,STK16,12%
same,%Inh,STK33,0%
same,%Inh,STK35,32%
same,%Inh,STK36,19%
same,%Inh,STK39,0%
same,%Inh,SYK,14%
same,%Inh,SgK110,25%
same,%Inh,TAK1,25%
same,%Inh,TAOK1,0%
same,%Inh,TAOK2,8%
same,%Inh,TAOK3,0%
same,%Inh,TBK1,30%
same,%Inh,TEC,0%
same,%Inh,TESK1,3%
same,%Inh,TGFBR1; [1],3%
same,%Inh,TGFBR2,69%
same,%Inh,TIE1,18%
same,%Inh,TIE2,16%
same,%Inh,TLK1,0%
CCc1nc(-c2cccc(C)c2)c(-c2ccnc(NCc3ccccc3)c2)s1,%Inh,SRPK3,0%
same,%Inh,STK16,19%
same,%Inh,STK33,0%
same,%Inh,STK35,0%
same,%Inh,STK36,0%
same,%Inh,STK39,0%
same,%Inh,SYK,0%
same,%Inh,SgK110,22%
same,%Inh,TAK1,0%
same,%Inh,TAOK1,0%
same,%Inh,TAOK2,0%
same,%Inh,TAOK3,0%
same,%Inh,TBK1,13%
same,%Inh,TEC,9%
same,%Inh,TESK1,0%
same,%Inh,TGFBR1; [1],2%
same,%Inh,TGFBR2,0%
same,%Inh,TIE1,13%
same,%Inh,TIE2,0%
same,%Inh,TLK1,22%
